Growth data for 7 compounds are collected here from PubChem BioAssay (NCI).

Among the test systems are NCI-H23 lung; NCI-H226 lung; NCI-H322M lung; HOP-62 NSCLC; NCI-H460 lung; HOP-92 NSCLC; NCI-H522 lung; A549/ATCC NSCLC; 786-0 renal; COLO 205 colon; DU-145 prostate; K-562 leukemia; MALME-3M melanoma; MDA-MB-231 breast; RXF 393 renal; SF-268 CNS; SF-295 CNS; SF-539 CNS; UACC-257 melanoma; M14 melanoma.
Common to all, as to assay: NCI-60 one-dose screen, 48 h (100 = growth as untreated, 0 = no growth, -100 = all killed)
Holding throughout (details): 10 µM unless noted

This is part of a sample that, as a whole, favours compounds with a hit. Of some 83,000 tested, about 20% had one in any assay.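 48-hour exposure, single concentration, 96-well plates; percent growth endpoint where 0 means no net growth. Active: below 10.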 A number with no mark means an inactive call. The source made the active and inactive calls.

For the compound `CCN1C(=O)N(CC)C2NNC(Sc3c(C(=O)O)c4ccccc4n(CC(C)C)c3=O)=NC21` (stereo not given), the growth was 10.7% with NCI-H23 lung; 51.2% in the test with NCI-H226 lung; 56.2% with NCI-H322M lung; 34.1% with HOP-62 NSCLC; -1.23% (active) in the test on NCI-H460 lung; 80.8% with HOP-92 NSCLC. In addition, the growth is -32.3% (active) in the test with NCI-H522 lung; 20.9% in the test on A549/ATCC NSCLC; 26.9% with 786-0 renal; -21.4% (active) in the test with COLO 205 colon; 20% in the test with DU-145 prostate; 5.86% (active) in the test on K-562 leukemia. The growth in the test on MALME-3M melanoma is 48.1%; with MDA-MB-231 breast it was 15.9%; in the test on RXF 393 renal it was 81.8%; with SF-268 CNS, 55.7%; in the test on SF-295 CNS it was -14.8% (active); with SF-539 CNS, -29% (active). The growth is 50.3% in the test on UACC-257 melanoma and 22.4% in the test with M14 melanoma.
Regarding `N#Cc1cc(-c2ccnc(Nc3ccc(N4CCN(C5COC5)CC4)cc3)n2)ccc1N1CCCC1`, the growth in the test on NCI-H23 lung is 82.9%; in the test on NCI-H226 lung, 71%; with NCI-H322M lung, 63.9%; in the test with HOP-62 NSCLC, 64.3%; with NCI-H460 lung, 49.9%; with HOP-92 NSCLC it was 52.5%. The growth in the test with NCI-H522 lung was 65.6%; in the test with A549/ATCC NSCLC, 67.3%; in the test on 786-0 renal, 16.9%; in the test with COLO 205 colon, 86.1%; with DU-145 prostate, 51%; with K-562 leukemia it was 42.5%. Besides, the growth with MALME-3M melanoma is 104%; in the test on MDA-MB-231 breast, 65%; in the test with RXF 393 renal, 9.2% (active); in the test with SF-268 CNS, 50.2%; in the test on SF-295 CNS, 85.6%; in the test with SF-539 CNS it was 46.5%. The growth in the test on UACC-257 melanoma is 74.4%; with M14 melanoma, 71.9%.
Consider `NS(=O)(=O)c1ccc(Nc2nc(SCC(=O)c3ccc(F)cc3)nc3ccccc23)cc1`, for which the growth in the test with NCI-H23 lung is 41.8%; in the test on NCI-H226 lung, 50.1%; with NCI-H322M lung, 58.7%; in the test with HOP-62 NSCLC it was 54.4%; in the test with NCI-H460 lung it was 36%; in the test with HOP-92 NSCLC it was 56.3%. The growth is 42.1% in the test with NCI-H522 lung; 53.8% in the test on A549/ATCC NSCLC; 68.9% with 786-0 renal; 77% in the test with COLO 205 colon; 52.9% with DU-145 prostate; 24.1% in the test on K-562 leukemia. Besides, the growth in the test on MALME-3M melanoma is 31.7%; with MDA-MB-231 breast, 51.7%; with RXF 393 renal it was 63.5%; in the test on SF-268 CNS it was 46.8%; in the test on SF-295 CNS, 59.9%; in the test on SF-539 CNS it was 53.2%. Besides, the growth is 77.9% with UACC-257 melanoma and 56% with M14 melanoma.
Take `Cn1cc(-c2cc(N)n3nc(-c4c[nH]c5ccc(F)cc45)cc3n2)c2cc(Br)cnc21`: the growth in the test with NCI-H23 lung was 94.3%; in the test on NCI-H226 lung, 68.6%; with NCI-H322M lung it was 80.1%; in the test with HOP-62 NSCLC, 71.1%; with NCI-H460 lung, 57.5%; in the test with HOP-92 NSCLC it was 27.3%. Further, the growth with NCI-H522 lung was 27.6%; in the test on A549/ATCC NSCLC it was 54%; in the test with 786-0 renal, 44.4%; with COLO 205 colon it was 119%; in the test with DU-145 prostate, 69.9%; with K-562 leukemia it was -69% (active). The growth with MALME-3M melanoma is 75.6%; in the test on MDA-MB-231 breast, 13.2%; with RXF 393 renal, 11.7%; with SF-268 CNS it was 89.3%; in the test with SF-295 CNS, 69.6%; in the test with SF-539 CNS, 52.8%. In addition, the growth with UACC-257 melanoma is 84.6%; in the test on M14 melanoma, 55.4%.
With `CCc1ccccc1-c1nc(CN[C@@H]2C[C@@H]3C[C@H]([C@H]2C)C3(C)C)c(C)o1`, the growth with NCI-H23 lung was -78.7% (active); in the test on NCI-H226 lung, -68.7% (active); in the test with NCI-H322M lung, -92.5% (active); in the test with HOP-62 NSCLC it was -78.9% (active); with NCI-H460 lung, -54.5% (active); in the test on HOP-92 NSCLC it was -81.5% (active). Further, the growth in the test with NCI-H522 lung was -85.9% (active); in the test on A549/ATCC NSCLC, -49.7% (active); in the test on 786-0 renal, -82.1% (active); with COLO 205 colon, -74.8% (active); with DU-145 prostate it was -74.9% (active); in the test on K-562 leukemia, 12.2%. For the same compound, the growth is -80.5% (active) in the test on MALME-3M melanoma; -78.3% (active) in the test with MDA-MB-231 breast; -85.1% (active) in the test with RXF 393 renal; 6.04% (active) with SF-268 CNS; -93.5% (active) in the test on SF-295 CNS; -96.5% (active) with SF-539 CNS. In addition, the figures for the growth in the test on UACC-257 melanoma and with M14 melanoma were -75.8% (active) and -83.5% (active), respectively.
As for `C#CCN(C)CCCOc1ccc(N(CC)C(=O)c2cc(C(C)C)c(O)cc2O)cc1Cl`, the growth in the test with NCI-H23 lung was -5.94% (active); with NCI-H226 lung it was -13.8% (active); in the test on NCI-H322M lung, 23.4%; with HOP-62 NSCLC it was 26%; with NCI-H460 lung, -52.4% (active); with HOP-92 NSCLC, -44.6% (active). Moreover, the growth was -14.9% (active) in the test with NCI-H522 lung; 15.9% in the test with A549/ATCC NSCLC; 21.6% in the test with 786-0 renal; 4.62% (active) in the test on COLO 205 colon; 1.4% (active) in the test with DU-145 prostate; -26.6% (active) in the test with K-562 leukemia. In addition, the growth was -51.5% (active) in the test on MALME-3M melanoma; -45.3% (active) in the test on MDA-MB-231 breast; 2.57% (active) in the test with RXF 393 renal; 28.2% in the test on SF-268 CNS; -2.79% (active) in the test on SF-295 CNS; 6.42% (active) in the test with SF-539 CNS. Also, the growth in the test on UACC-257 melanoma is -11.6% (active); with M14 melanoma, -45.8% (active).
For `CC[C@]12C=CCN3CC[C@]4(C(=C(C(=O)OC)C1)Nc1cc(OC)c([C@@H]5[C@H]6O[C@H]6[C@@]6(CC)CC(C(=O)OC)=C7Nc8cc(O)ccc8[C@@]78CCN5[C@@H]68)cc14)[C@@H]32`, the growth in the test with NCI-H23 lung was -18.8% (active); in the test on NCI-H226 lung, -58.1% (active); in the test on NCI-H322M lung, 33.6%; with HOP-62 NSCLC, 32.2%; with NCI-H460 lung, -68.4% (active); in the test on HOP-92 NSCLC it was -41.9% (active). For the same compound, the growth in the test with NCI-H522 lung was -31.2% (active); in the test on A549/ATCC NSCLC, 17.2%; with 786-0 renal it was -8% (active); in the test with COLO 205 colon it was -70.2% (active); in the test with DU-145 prostate, 23.2%; in the test with K-562 leukemia, -3.65% (active). For the same compound, the growth with MALME-3M melanoma was -77.4% (active); in the test on MDA-MB-231 breast, -54.2% (active); in the test on RXF 393 renal, -34.2% (active); in the test on SF-268 CNS it was 22.3%; in the test on SF-295 CNS it was -47.2% (active); in the test with SF-539 CNS it was -38.4% (active). Moreover, the growth with UACC-257 melanoma was -10.2% (active); in the test with M14 melanoma, -28.4% (active).
